Calls of active or inactive are those of the source.
How the values were obtained:
[1] = system: Plasmodium falciparum Sir2 (PF13_0152, Sir2A); experiment: pfSir2 binders on small-molecule microarrays, primary screen, biochemical, small-molecule microarray, 635 nm fluorescence (AID 1098); details: small-molecule microarray binding, fluorescence 635 nm; higher = more signal;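 further: score merges spot fluorescence intensity with its signal-to-noise ratio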
[2] = small-molecule microarray binders of probe aDKK1, primary screen, biochemical, biotinylated probe, 635/667 nm fluorescence (AID 1099); details: higher = more signal;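 further: score merges 667nm spot fluorescence with signal to noise across triplicate slides; reference of the scale not given here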
[3] = small-molecule microarray binders of probe aCHRDL2, primary screen, biochemical, biotinylated probe, 635/667 nm fluorescence (AID 1100); details: higher = more signal
[4] = splicing luciferase reporter signal modulators, primary screen, spliceosome inhibition project, cell-based, HEK293, splice +/- reporter (AID 1101); details: luminescence, 24 h, higher = more signal, called active from +8 up or from −8 down;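 further: HEK293 cells carrying a splicing-competent luciferase reporter gene; test concentration not given here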
[5] = target: Fibroblast growth factor 10 (Homo sapiens) (UniProt O15520); experiment: FGF10 binders on small-molecule microarrays, primary screen, biochemical, small-molecule microarray, 635 nm fluorescence (AID 1102); details: FGF10 binding, fluorescence 635 nm, higher = more signal
[6] = system: glycogen synthase kinase-3 (GSK3A per assay name; protocol says GSK3B); experiment: GSK3 binders on small-molecule microarrays, primary screen, biochemical, small-molecule microarray, 635 nm fluorescence, GSK3A (AID 1103); details: small-molecule microarray binding, fluorescence 635 nm; higher = more signal; further: the record names both GSK3A and GSK3B
[7] = target: Epidermal growth factor receptor (Homo sapiens) (UniProt P00533); experiment: EGFR binders on small-molecule microarrays, primary screen, biochemical, small-molecule microarray, 635 nm fluorescence (AID 1104); details: EGFR binding, higher = more signal;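 further: score merges 667 nm emission intensity with spot signal to noise over triplicate slides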
[8] = target: Follistatin-related protein 3 (Homo sapiens) (UniProt O95633); experiment: FSTL3 binders on small-molecule microarrays, primary screen, biochemical, small-molecule microarray, 635 nm fluorescence (AID 1105); details: FSTL3 binding, higher = more signal;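 further: score merges emission near 667 nm and signal to noise per printed spot across three slides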
[9] = target: Dickkopf-related protein 1 (Homo sapiens) (UniProt O94907); experiment: DKK1 binders on small-molecule microarrays, primary screen, biochemical, small-molecule microarray, 635 nm fluorescence scan (AID 1106); details: DKK1 binding, higher = more signal;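 further: score merges emission near 667 nm with signal to noise over three replicate slides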
[10] = system: Inhibin beta A chain (activin A); experiment: INHBA (activin A) binders on microarrays, primary screen, biochemical, small-molecule microarray, 635 nm fluorescence scan (AID 1107); details: small-molecule microarray binding, higher = more signal;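 further: mouse activin A protein probed at 4.33 µg/mL on printed slides; score merges bound-protein fluorescence near 667 nm with spot signal-to-noise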

Sequence of Fibroblast growth factor 10 (Homo sapiens) (O15520 whole entry, looked up): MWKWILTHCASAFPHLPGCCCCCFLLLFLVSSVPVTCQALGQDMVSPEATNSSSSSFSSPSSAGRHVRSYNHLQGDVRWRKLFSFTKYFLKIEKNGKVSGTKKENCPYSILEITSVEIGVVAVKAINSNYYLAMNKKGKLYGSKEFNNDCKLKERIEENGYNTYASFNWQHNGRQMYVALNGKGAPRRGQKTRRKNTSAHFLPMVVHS
Sequence of Epidermal growth factor receptor (Homo sapiens) (P00533 whole entry, looked up): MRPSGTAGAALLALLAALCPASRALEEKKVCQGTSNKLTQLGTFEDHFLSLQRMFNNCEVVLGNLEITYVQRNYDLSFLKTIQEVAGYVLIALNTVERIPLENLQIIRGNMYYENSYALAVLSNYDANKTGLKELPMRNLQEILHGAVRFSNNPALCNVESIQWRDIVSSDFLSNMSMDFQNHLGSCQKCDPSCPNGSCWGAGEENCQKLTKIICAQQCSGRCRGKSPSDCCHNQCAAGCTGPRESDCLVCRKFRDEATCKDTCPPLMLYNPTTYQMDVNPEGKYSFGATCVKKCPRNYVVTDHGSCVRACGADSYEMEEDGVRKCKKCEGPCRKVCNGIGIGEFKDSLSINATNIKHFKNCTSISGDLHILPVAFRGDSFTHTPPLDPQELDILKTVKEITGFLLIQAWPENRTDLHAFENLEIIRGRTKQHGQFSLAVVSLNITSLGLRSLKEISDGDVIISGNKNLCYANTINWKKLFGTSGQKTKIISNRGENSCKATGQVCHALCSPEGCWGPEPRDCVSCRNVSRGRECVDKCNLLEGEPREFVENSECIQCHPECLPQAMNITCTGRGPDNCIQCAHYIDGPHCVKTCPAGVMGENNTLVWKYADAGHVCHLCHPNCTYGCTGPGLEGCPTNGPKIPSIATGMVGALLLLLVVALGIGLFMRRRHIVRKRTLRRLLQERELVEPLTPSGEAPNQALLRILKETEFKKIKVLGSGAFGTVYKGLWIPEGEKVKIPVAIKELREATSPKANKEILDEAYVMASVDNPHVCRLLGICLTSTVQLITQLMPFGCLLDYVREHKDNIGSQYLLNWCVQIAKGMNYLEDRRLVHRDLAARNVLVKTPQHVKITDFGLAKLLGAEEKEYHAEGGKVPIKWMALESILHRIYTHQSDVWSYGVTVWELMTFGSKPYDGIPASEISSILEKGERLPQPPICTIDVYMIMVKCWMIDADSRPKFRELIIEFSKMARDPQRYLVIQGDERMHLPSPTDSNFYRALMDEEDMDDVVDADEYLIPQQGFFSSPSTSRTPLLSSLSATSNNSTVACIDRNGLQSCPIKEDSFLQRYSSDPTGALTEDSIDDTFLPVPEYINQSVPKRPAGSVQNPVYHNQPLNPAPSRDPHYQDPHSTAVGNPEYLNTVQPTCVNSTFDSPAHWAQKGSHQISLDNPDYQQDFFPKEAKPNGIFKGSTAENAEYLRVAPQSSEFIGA
Sequence of Dickkopf-related protein 1 (Homo sapiens) (O94907 whole entry, looked up): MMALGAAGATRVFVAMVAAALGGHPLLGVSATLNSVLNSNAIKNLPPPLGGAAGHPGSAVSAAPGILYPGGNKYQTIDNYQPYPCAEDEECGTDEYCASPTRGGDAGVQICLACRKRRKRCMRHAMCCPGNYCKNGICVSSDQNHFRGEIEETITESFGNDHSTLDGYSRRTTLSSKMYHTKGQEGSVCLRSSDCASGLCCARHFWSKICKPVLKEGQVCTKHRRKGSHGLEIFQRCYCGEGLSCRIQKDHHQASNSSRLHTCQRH
Sequence of Follistatin-related protein 3 (Homo sapiens) (O95633 whole entry, looked up): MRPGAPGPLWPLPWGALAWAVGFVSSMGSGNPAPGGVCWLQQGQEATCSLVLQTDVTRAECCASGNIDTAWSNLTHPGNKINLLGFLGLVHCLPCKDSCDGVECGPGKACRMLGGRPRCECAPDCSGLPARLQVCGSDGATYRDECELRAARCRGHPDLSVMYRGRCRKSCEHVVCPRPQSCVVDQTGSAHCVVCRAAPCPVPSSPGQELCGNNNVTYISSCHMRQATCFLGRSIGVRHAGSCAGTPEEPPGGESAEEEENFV

SMILES	composite z-score [1]	composite z-score [2]	composite z-score [3]	z-score [4]	composite z-score [5]	composite z-score [6]	composite z-score [7]	composite z-score [8]	composite z-score [9]	composite z-score [10]
CCOC(=O)NN=C1C[C@@H](O)[C@@H](O)[C@@H]2[C@@H]3C(=O)N(c4cccc(Oc5ccccc5)c4)C(=O)[C@@H]3CC[C@H]12	0.424	0.104	-0.566	-0.652 (inactive)	0.518	0.176	0.381	0.455	0.222	0.0233
CCOC(=O)[C@H](Cc1ccccc1)NC(=O)CCC1CC(OC(=O)NCc2cccc3ccccc23)CC2(CCCC(COC(=O)NCc3ccccc3)O2)O1 (stereo not given in full)	0.388	-0.208	-0.285	-2.41 (inactive)	0.286	-0.231	0.173	0.689	0.223	0.103
CCN1C(=O)[C@H]2[C@H]3[C@H](O)[C@H](O)CC(=NOCC(C)C)[C@@H]3CC[C@H]2C1=O	0.85	-0.0898	-0.672	0.272 (inactive)	0.546	1.24	0.767	0.912	0.797	-0.599
CC(=O)OC[C@H]1O[C@@H](ON=C(C)CCN2CCCc3nc(C)c(C)cc32)[C@H](OC(C)=O)[C@@H](OC(C)=O)[C@@H]1OC(C)=O	0.541	-0.132	-0.638	-0.548 (inactive)	1.03	1.29	0.804	1.26	0.855	-0.263
C[C@H]1COC(=O)[C@@H]2CCCN2C(=O)[C@@H](C)COC(=O)[C@H](Cc2ccccc2)NC1=O	0.878	-0.275	-0.647	0.282 (inactive)	0.338	0.727	0.911	0.511	0.374	-0.372
C#CCCCON=C1[C@H]2CCn3c(=O)n(C)c(=O)n3[C@H]2[C@H](O)[C@@H]2O[C@H]12	0.325	-0.316	-0.548	0.0589 (inactive)	0.478	0.832	0.719	0.938	0.811	0.213
O=C1[C@H]2[C@H]3[C@H](O)[C@H](O)CC(=NOCc4ccccc4)[C@@H]3CC[C@H]2C(=O)N1Cc1ccc2c(c1)OCO2	0.0183	-0.225	-0.453	0.631 (inactive)	0.32	-0.0163	0.317	0.517	0.472	0.45
O=C(NN=C1C[C@@H](O)[C@@H](O)[C@@H]2[C@@H]3C(=O)N(Cc4ccccc4)C(=O)[C@@H]3CC[C@@H]12)OCc1ccccc1	0.0168	-0.293	-0.284	-0.566 (inactive)	0.0818	0.329	0.263	0.31	0.357	0.198
CCOC(=O)[C@H](Cc1ccccc1)NC(=O)CCC1CC(OC(=O)NCc2ccc3c(c2)OCO3)CC2(CCCC(COC(=O)NCCc3ccccc3OC)O2)O1 (stereo not given in full)	0.604	-0.0864	-0.465	0.222 (inactive)	0.977	1.23	0.539	1.35	0.759	0.0493
CO[C@@H]1COC(=O)[C@H](CCSC)NC(=O)CC=C[C@@H](C)COC(=O)CCC[C@H]1C	0.919	-0.374	-1.25	-0.433 (inactive)	0.399	1.26	1.03	1.03	2.36	-1.51
C[C@@H](c1ccccc1)N1C(=O)[C@H]2[C@H]3[C@H](O)[C@H](O)CC(=NO[C@@H]4O[C@H](CO)[C@@H](O)[C@H](O)[C@H]4O)[C@H]3CC[C@H]2C1=O	0.249	-0.155	-0.546	0.0641 (inactive)	0.559	0.783	0.425	1.03	0.44	0.0882
C=COC[C@@H]1CN2[C@@H](CC[C@@H](C)[C@@H]2c2ccc(Br)cc2)C(=O)O1	0.0845	-0.319	-0.0905	-0.589 (inactive)	-0.472	-0.413	-0.46	-0.46	-0.0521	1.47
CC(C)[C@@H](OCc1ccccc1)[C@H](C)C=NOC[C@@H](O)COCc1ccco1	-0.887	-0.869	-0.666	-0.129 (inactive)	-0.557	-0.279	-1.11	-0.94	-1.62	-3.73
CON=Cc1ccc(C(=O)N2[C@H](c3ccc(C)cc3)[C@@H](C)CC[C@H]2C(=O)OC)cc1	0.365	-0.254	-0.541	0.224 (inactive)	0.52	0.873	0.594	0.512	0.573	0.339
CCOC(=O)[C@H](Cc1ccccc1)NC(=O)CCC1CC(OC(=O)NCCc2ccc(F)cc2)CC2(CCCC(COC(=O)NCCc3ccccc3OC)O2)O1 (stereo not given in full)	1.14	-0.275	-0.556	-0.0644 (inactive)	1.06	1.28	0.42	0.857	0.782	-0.314
CO[C@@H]1COC(=O)[C@H](CCSC)NC(=O)CC=C[C@@H](C)COC(=O)[C@H](C)NC(=O)CC=C[C@H]1C	0.931	-0.34	-0.833	0.0885 (inactive)	0.816	0.856	0.953	1.1	1.19	-0.0263
COC(=O)CC=C[C@@H](C)[C@@H](C=NOCC[C@@H]1C=C[C@H](OC(C)=O)[C@@H](COC(C)=O)O1)NS(=O)(=O)c1ccc(C)cc1	0.133	-0.322	-0.331	-0.43 (inactive)	-0.183	0.328	0.736	0.0237	0.316	0.46

SMILES	composite z-score [1]	composite z-score [2]	composite z-score [3]	z-score [4]	composite z-score [5]	composite z-score [6]	composite z-score [7]	composite z-score [8]	composite z-score [9]	composite z-score [10]
CCOC(=O)[C@H](CC(C)C)NC(=O)CCC1CC(OC(=O)NCc2ccc3c(c2)OCO3)CC2(CCCC(COC(=O)NCCCN3CCCC3=O)O2)O1 (stereo not given in full)	0.929	-0.0602	-0.568	-0.719 (inactive)	0.783	0.805	0.414	0.734	0.509	-0.0813
O=C1CCCC=C1C(CCc1ccccc1)OC(=O)c1ccc(Br)cc1 (stereo not given)	-0.258	-0.0892	-0.442	-0.173 (inactive)	0.146	-0.61	0.362	0.283	0.422	0.608
CC(CCC(=O)OC[C@H]1O[C@H](C#Cc2ccccc2)C=C[C@@H]1Oc1ccc(C)cc1)=NO[C@H](C)c1cn([C@H](CO)Cc2ccccc2)nn1	0.708	-0.164	-0.532	0.448 (inactive)	0.17	0.197	0.217	1.12	0.655	0.282
C=CC[C@@H]1C=C[C@H](ON=C[C@@H](C)[C@H](OCc2ccccc2)C(C)C)[C@@H](CO)O1	1.07	-0.5	-0.353	0.305 (inactive)	-0.483	-0.363	-0.852	-0.568	-0.189	-0.291
CCCNC(=O)OC[C@H]1O[C@H](CCON=C(C)C)C=C[C@@H]1Oc1ccc(OC)cc1	0.415	0.325	0.707	-0.0557 (inactive)	0.325	-0.515	-0.0864	-0.125	-0.288	1.23
CCOC(=O)[C@H](CC(C)C)NC(=O)CCC1CC(OC(=O)NCCc2ccc(F)cc2)CC2(CCCC(COC(=O)NCC3CCCCC3)O2)O1 (stereo not given in full)	0.0149	-0.227	-0.283	-0.152 (inactive)	0.953	0.293	0.432	0.8	0.479	-0.174
O=c1n(Cc2cc3c(cc2Cl)OCO3)c(=O)n2n1CC[C@@H]1C(=NOCc3ccccc3)[C@H]3O[C@H]3[C@@H](O)[C@@H]12	0.172	0.87	-0.546	-1 (inactive)	0.531	0.432	0.452	0.587	0.669	0.111
CO[C@H]1COC(=O)CCC[C@@H](C)[C@H](OC)COC(=O)[C@@H](C)NC(=O)CC=C[C@@H]1C	1.69	-0.502	-1.14	-1.15 (inactive)	0.313	0.97	1.2	0.938	1.57	1.21
CC(C)CON=C1C[C@@H](O)[C@@H](O)[C@@H]2[C@@H]3C(=O)N(c4ccc(F)cc4F)C(=O)[C@@H]3CC[C@H]12	0.256	-0.212	-0.509	-0.972 (inactive)	0.553	0.458	0.59	0.986	0.671	-0.253
CCOC(=O)[C@H](CC(C)C)NC(=O)CCC1CC(OC(=O)NCCc2ccc(F)cc2)CC2(CCCC(COC(=O)NCCC(C)C)O2)O1 (stereo not given in full)	0.264	-0.149	-0.424	-0.695 (inactive)	0.18	-0.0508	0.0889	0.27	0.324	0.175
CCN1C(=O)[C@H]2[C@H]3[C@H](O)[C@H](O)CC(=NOC[C@H]4O[C@H](c5ccccc5)C=C[C@@H]4Oc4ccc(OC)cc4)[C@@H]3CC[C@H]2C1=O	0.605	0.0709	-0.187	0.387 (inactive)	0.809	0.62	0.452	0.616	0.85	-0.0495
COc1ccc(COC(=O)NN=C2C[C@@H](O)[C@@H](O)[C@@H]3[C@@H]4C(=O)N(c5ccc(F)cc5F)C(=O)[C@@H]4CC[C@H]23)cc1	0.299	0.939	1.22	-0.531 (inactive)	0.0785	-0.258	-1.2	-0.496	-1.13	-0.009
COc1cccc([C@@H]2Oc3ccc(OC)cc3C(=O)[C@H]2O)c1	-0.117	-0.172	-0.705	-2.47 (inactive)	0.606	0.184	0.469	0.525	0.527	0.0204
CCOC(=O)[C@H](Cc1ccccc1)NC(=O)CCC1CC(OC(=O)NCCc2ccc(F)cc2)CC2(CCCC(COC(=O)NCc3ccccc3)O2)O1 (stereo not given in full)	0.857	-0.208	-0.614	0.207 (inactive)	1.16	0.572	0.33	0.76	0.529	0.0158
CCc1cc2c(nc1CC)CCN(CCC(C)=NOC[C@H]1O[C@H](c3ccccc3)C=C[C@@H]1Oc1ccc(OC)cc1)C2	0.507	0.46	0.0691	-1.47 (inactive)	-0.344	-0.26	-0.0924	-0.0668	-0.159	0.813
CO[C@H]1COC(=O)[C@@H](C)COC(=O)[C@H](COCc2ccccc2)NC(=O)CC=C[C@H]1C	0.641	-0.492	-0.828	0.104 (inactive)	0.121	-0.523	0.039	0.678	0.705	2.01

Source: PubChem BioAssay
